This is one part of the list. Active and inactive are the calls of the source.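 The calls were made as follows: active = both duplicate runs show 50% or greater inhibition; inconclusive = only one duplicate run shows over 50% inhibition; inactive = both runs show under 50% inhibition.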
Test: false signal in post-reaction Plk1 detection – biochemical, TR-FRET, compound added post-reaction, artefact control for Plk1 kinase inhibitor project (AID 756);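 also: 0% = DMSO max control and 100% = H-89 min control inhibited reaction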
Settings: Plk1 TR-FRET assay interference, at 10 µM, active compounds read high

Inhibition (interference), inactive:
O=C(Nc1cccc(F)c1)c1ccc(S(=O)(=O)N2CCCC2)cc1 -44.8%
COc1ccc(-c2nc(CS(=O)CC(=O)NCc3cccnc3)c(C)o2)cc1OC (stereo unspecified) -52.6%
C[N+]1(CCNC(=O)/C=N/O)CCCCC1 -46.6%
Cc1ccnc(N2C(=O)c3ccccc3C2Nc2ccc3c(c2)OCCO3)c1 (stereo unspecified) -50.1%
CC1CN(c2cc(=O)n(Cc3ccc(F)cc3)c(=O)[nH]2)CC(C)O1 (stereo unspecified) -49.5%
CC1CSc2nnc(CCc3ccccc3)n21 (stereo unspecified) -58.9%
